An excerpt weighted towards active compounds, which were near 19% of everything screened.
KB-3-1 tox: kills parental KB-3-1 adenocarcinoma cells. KB-3-1 viability, CellTiter-Glo ATP luminescence, 72 h. Potency, µM (doses to about 46.1 µM), usual class: cytotoxic. 1.4% of 400,000 active. AID 1347075; also: nearly all actives have a fitted effect of over 60% in size
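Here the drug-naive KB-3-1 line serves as comparator for MDR sub-line selectivity; cells received compound titrations, 72 h at 37 °C, then CellTiter-Glo readout.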
HT1080-NT tox: kills 2HG-producing HT-1080-NT fibrosarcoma cells; HT-1080-NT fibrosarcoma viability, CellTiter-Glo ATP luminescence, 48 h; Potency, µM (top dose mostly 46.1 µM), usual class: cytotoxic; 1.6% of 360,000 active;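 also: NT is the 2HG producing partner of a matched IDH1 knockdown line; nearly all actives have a fitted effect of over 55% in size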
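750 cells/well, RPMI + 5% FBS; 2 h settle, compound pin-transfer, 48 h at 37 degrees C. CellTiter-Glo 10 min RT, luminescence. Normalized to DMSO and media-only wells.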
KB-V1 MDR tox: kills drug-selected multidrug resistant KB-V1 cells | 3.4% of 400,000 active | AID 1347076 | Potency, µM (highest dose often 46.1 µM), usual class: cytotoxic | KB-V1 MDR cells viability, CellTiter-Glo, 72 h; also: nearly all actives have a fitted effect of over 60% in size
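Drug-selected KB-V1 cells, grown in DMEM lacking phenol red with 10% FBS, receive compound titrations; after three days at 37 degrees C, surviving cell ATP is quantified by CellTiter-Glo luminescence and responses normalized and curve-fitted.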
HT1080 IDH1KD tx: HT-1080 IDH1 knockdown cell toxicity (counter line); HT-1080 IDH1 knockdown viability, ATP luminescence, 48 h; Potency, µM (highest dose often 46.1 µM), usual class: cytotoxic; 2% of 360,000 active; AID 686971
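After a 2 h attachment period, IDH1KD HT-1080 cells took pin-transferred compound for 48 h at 37 °C; ATP-based luminescence after 10 min room-temperature reagent incubation reported viability.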
TDP1 cell CPT: DT40-hTDP1 cell growth loss with CPT | Potency, µM (series often up to 46.2 µM), actives largely listed as inhibitors | chicken DT40 Tdp1-/-;hTDP1 cells + 20 nM CPT, ATP luminescence, 48 h | 12% of 420,000 active; also: nearly all actives have a fitted effect of over 55% in size
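Cell growth measured by CellTiter-Glo luminescence after a minimum 48 h, 37 C compound exposure with 20 nM CPT in Tdp1-knockout DT40 cells stably expressing hTDP1, seeded 400/well; qHTS titration format.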
TDP1 cell noCPT: qHTS for Inhibitors of human tyrosyl-DNA phosphodiesterase 1 (TDP1): qHTS in cells in absence of CPT | DT40 Tdp1-/- hTDP1 cells, no CPT, ATP luminescence, 48 h | Potency, µM (highest dose often 46.2 µM), most hits filed as inhibitors | 15% of 420,000 active | AID 686978, 2013; also: nearly all actives have a fitted effect of over 55% in size
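DT40 Tdp1-/-;hTDP1 cells, no CPT (DMSO vehicle only), 400 cells/well; compounds pin-transferred; ≥48 hr, 37 °C; CellTiter-Glo 30 min RT dark, luminescence read.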
Of the large screens only hits and unclear results are named; the others gave an inactive call. Calls follow the shape of the dose curve; as a rule, active = well fitted curve in the direction sought with a large enough effect; inconclusive = small, poorly fitted or top-dose-only effect, or another doubt; inactive = no such curve, though single readings can be large; an effect the other way counts as inactive or inconclusive.

Cc1ccc(C)c(S(=O)(=O)N2CCN(C(=O)C3CCN(C(=O)c4ccc(F)cc4)CC3)CC2)c1	KB-V1 MDR tox 7.3µM, TDP1 cell CPT inconclusive, TDP1 cell noCPT inconclusive
Cc1cccc(-n2ncc(C(=O)NC3CCCC3)c2C2CCN(C(=O)OC(C)(C)C)CC2)c1	TDP1 cell CPT inconclusive, TDP1 cell noCPT inconclusive
COc1ccc(-c2nnc(SCC(=O)N3CCC(Cc4ccccc4)CC3)o2)cc1OC	KB-V1 MDR tox 5.17µM, TDP1 cell noCPT inconclusive
O=C(C1CCCN(S(=O)(=O)c2cccc3cccnc23)C1)N1CCN(c2ccccc2F)CC1 (configuration not stated)	TDP1 cell CPT 23µM, TDP1 cell noCPT 15µM
CC(=O)N1c2ccc(S(=O)(=O)N3CCC(C(=O)Nc4cccc(C(F)(F)F)c4)CC3)cc2CC1C (configuration not stated)	KB-3-1 tox inconclusive, HT1080 IDH1KD tx inconclusive, TDP1 cell CPT 16µM, TDP1 cell noCPT inconclusive
COC(=O)N/N=C/c1cccc(OCCSc2ccc(Cl)cc2)c1	HT1080-NT tox inconclusive, HT1080 IDH1KD tx inconclusive, TDP1 cell CPT inconclusive, TDP1 cell noCPT inconclusive
Cc1c(C(=O)N2CCCCCC2)c(S(=O)(=O)Nc2ccc(OC(F)(F)F)cc2)c(C)n1C	TDP1 cell CPT 23.1µM, TDP1 cell noCPT 16.4µM (no result: HT1080-NT tox, HT1080 IDH1KD tx)
COc1ccc(Cn2c(=S)[nH]c3cc(C(=O)N4CCN(c5ccccc5)CC4)ccc3c2=O)cc1	TDP1 cell CPT inconclusive, TDP1 cell noCPT inconclusive
COc1ccc(NC(=O)Nc2ccc3c(c2)C(=O)N([C@H](C)CO)C[C@H](C)[C@@H](CN(C)C(=O)Nc2c(C)noc2C)O3)cc1	none
COc1ccc(C)cc1NC(=O)c1nnn(CC(=O)Nc2c(C)cccc2C)c1N	none (no result: KB-3-1 tox, HT1080-NT tox, KB-V1 MDR tox, HT1080 IDH1KD tx)
Nc1c(C(=O)c2ccccc2)sc2c1c(=O)[nH]c(=O)n2-c1ccccc1	KB-V1 MDR tox 15µM
COC(=O)[C@@H]1C[C@@H](c2ccccc2)[C@H](C)C1(C)C	KB-3-1 tox inconclusive, TDP1 cell CPT inconclusive, TDP1 cell noCPT inconclusive
Cc1cc2c(cc1NS(=O)(=O)c1cccc(C#N)c1)n(C)c(=O)c(=O)n2C	TDP1 cell noCPT inconclusive (no result: HT1080-NT tox, HT1080 IDH1KD tx)
CCN(CC)CCN(C(=O)c1ccco1)c1nc2ccc(F)cc2s1	none (no result: KB-3-1 tox, HT1080-NT tox, KB-V1 MDR tox, HT1080 IDH1KD tx)
COc1cc(/C=C(/C#N)c2nc3ccccc3c(=O)[nH]2)ccc1O	none
O=C(NCCc1ccccc1)c1cc(Sc2cccc(Cl)c2)nc2ccccc12	TDP1 cell CPT inconclusive, TDP1 cell noCPT 16.4µM (no result: HT1080-NT tox, HT1080 IDH1KD tx)
Cc1ccc(S(=O)(=O)NC2c3cccc4cccc(c34)C2Sc2n[nH]c(N)n2)cc1 (configuration not stated)	HT1080-NT tox inconclusive, HT1080 IDH1KD tx inconclusive, TDP1 cell CPT 20.6µM, TDP1 cell noCPT 16.4µM
C=C(C)COc1ccc(-c2[nH]ncc2Oc2ccc(OC)cc2)c(O)c1	KB-3-1 tox inconclusive, HT1080-NT tox inconclusive, HT1080 IDH1KD tx inconclusive, TDP1 cell CPT inconclusive, TDP1 cell noCPT inconclusive
Cc1cccc(CSc2nc3nc(C)cc(C)n3n2)c1	TDP1 cell CPT inconclusive
CCOC(=O)N1CCN(C(=O)CSc2nnc(-c3cc(OC)ccc3OC)o2)CC1	TDP1 cell CPT 14.6µM, TDP1 cell noCPT 20.6µM
O=C(NCCc1ccccc1)[C@@H]1CC=C[C@@H]2CCN(C3CC3)C(=O)[C@@H]21	none (no result: HT1080-NT tox, HT1080 IDH1KD tx)
CC(C)(C)[C@H]1COC(=O)[C@@H](Cc2ccc(F)cc2)C/C=C\C[C@@H](CC(=O)N[C@H](CO)Cc2ccccc2)C(=O)N1	TDP1 cell CPT inconclusive, TDP1 cell noCPT inconclusive
O=C1[C@H](c2ccccc2)[C@@H](c2ccccc2)N1c1ccncc1	TDP1 cell CPT 15µM, TDP1 cell noCPT inconclusive
COc1ccc(-n2c(=O)c(CCC(=O)N3CCN(c4ccccc4O)CC3)nc3ccccc32)cc1	KB-V1 MDR tox inconclusive, TDP1 cell CPT 26µM, TDP1 cell noCPT inconclusive
O=c1[nH]c(=S)[nH]c2n[nH]nc12	none (no result: HT1080-NT tox, HT1080 IDH1KD tx)
CC[C@]12c3[nH]c4ccc(OC)cc4c3CCN1C(=O)C(CC(=O)NCC13CC4CC(CC(C4)C1)C3)C[C@@H]2C(=O)N1CCN(C(=O)C2CC2)CC1 (some centres not stated)	TDP1 cell CPT inconclusive, TDP1 cell noCPT inconclusive
O=C(Nc1cccc(F)c1)N1CCCC2(CCN(C(=O)c3ccncc3)CC2)C1	TDP1 cell CPT 0.13µM, TDP1 cell noCPT 0.15µM (no result: KB-3-1 tox, HT1080-NT tox, KB-V1 MDR tox, HT1080 IDH1KD tx)
CN(C)c1ccc(/C=N/NC(=S)NCc2ccco2)cc1	TDP1 cell CPT inconclusive, TDP1 cell noCPT 18.4µM
CCCNc1ccc(S(=O)(=O)N(CC)CC)cn1	TDP1 cell CPT 16µM
